# Sampled rows, rich in hits. Any-hit rate of the full collection: about 2.9%.
# ERa SRC1 inh – blocks coactivator binding to human estrogen receptor alpha; P03372; TR-FRET ER-alpha LBD / SRC-1 peptide, estradiol-bound; inhibition, % at 25.6 µM; 1.7% of 86,000 active; in the data active = inhibition above about 50%
# Target sequence (P03372 whole entry, looked up, the tested form may be a part): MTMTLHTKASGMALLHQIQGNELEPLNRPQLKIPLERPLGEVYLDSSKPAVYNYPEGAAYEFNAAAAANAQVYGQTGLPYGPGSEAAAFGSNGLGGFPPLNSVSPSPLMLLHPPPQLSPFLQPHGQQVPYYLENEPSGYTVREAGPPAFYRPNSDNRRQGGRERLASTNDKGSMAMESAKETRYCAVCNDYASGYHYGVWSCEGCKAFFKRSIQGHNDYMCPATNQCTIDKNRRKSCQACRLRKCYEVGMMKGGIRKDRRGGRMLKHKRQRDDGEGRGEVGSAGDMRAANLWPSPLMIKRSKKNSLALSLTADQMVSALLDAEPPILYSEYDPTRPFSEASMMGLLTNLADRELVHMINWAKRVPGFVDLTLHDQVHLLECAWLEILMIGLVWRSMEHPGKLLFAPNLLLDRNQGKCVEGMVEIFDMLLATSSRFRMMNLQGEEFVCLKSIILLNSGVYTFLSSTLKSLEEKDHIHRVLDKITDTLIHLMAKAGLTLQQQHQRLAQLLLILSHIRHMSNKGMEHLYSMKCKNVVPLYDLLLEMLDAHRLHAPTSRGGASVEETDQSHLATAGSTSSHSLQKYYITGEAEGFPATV
# ERb coact inh – blocks coactivator binding to human estrogen receptor beta; inhibition, % at 25.6 µM; TR-FRET ER-beta LBD / SRC1-Cy5 peptide binding; receptor agonist-loaded with 1 µM estradiol; 1.3% of 86,000 active; Q92731;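 active = compounds whose percent inhibition of the receptor-coactivator binding signal exceeds about 50% in the single-dose screen, limit read from the data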
# ERa coact pot – enhances coactivator binding to human estrogen receptor alpha; TR-FRET ERalpha-LBD/SRC-Cy5 coactivator binding, 2 h; 100 = basal binding, no effect; coactivator binding (% of control), % at 25.6 µM; 1.3% of 86,000 active; AID 639; in the data active = activity above about 200%;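 note: binding measured in presence of low estradiol as agonist stimulus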
# E-sel TNF inh – blocks E-selectin expression induced by TNF alpha. inhibition, % at 2 µM. 0.71% of 120,000 active. HUVEC TNFa-induced E-selectin immunofluorescence, high content;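 active = inhibition above the batch mean plus 3 SD, and confirmed as a hit on visual image review, cut at about 43% in these data; inconclusive = passes the inhibition cutoff but fails visual image review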
# F-actin modifier – alters cytoskeleton assembly in HUVEC cells; HUVEC TNFa F-actin phalloidin imaging, high content; inhibition, % at 2 µM; 0.18% of 91,000 active;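 active = inhibition above the batch mean plus 3 SD and confirmed as a hit by visual image inspection, cut at about 30% in these data, passing the limit was not always enough; inconclusive = above the inhibition threshold but rejected on visual inspection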
# Calb biofilm kill – kills Candida albicans biofilms | C. albicans biofilm + clotrimazole, Alamar Blue | 0.14% of 85,000 active | inhibition, % at 6 µM;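 active = inhibition above 20%; inactive = inhibition below 20%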;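 note: preformed 24 hr biofilms exposed to compound for 48 hr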
# A number is an active result; n = inactive; u = inconclusive; x = not tested or not shown; [ ] = another dose, or the depositor's remark.
SMILES,ERa SRC1 inh,ERb coact inh,ERa coact pot,E-sel TNF inh,F-actin modifier,Calb biofilm kill
CCN1CCN(c2ncnc3c2oc2nc(C(C)C)c4c(c23)CCC4)CC1,n,n,n,x,x,n
CCN(C(=O)CCS(=O)(=O)c1ccc(Br)cc1)c1ccc2c(c1)OCO2,n,n,n,96,x,n
O=C(COC(=O)c1cncc(Br)c1)NCc1ccco1,60[fluorescence artefact?],50[fluorescence artefact?],n,x,n,n
COc1cccc2sc(Nc3nnc(-c4ccc(F)cc4)o3)nc12,65,n,n,n,n,n
O=C(Nc1ccc(N2CCCC2)cc1)C(c1ccccc1)c1ccccc1,60,n,n,n,n,n
Cc1noc(C)c1CSc1nc2ccccc2[nH]1,n,n,n,n,n,n
CCOc1ccc(N2CC(C(=O)Nc3ccc(N4CCOCC4)cc3)CC2=O)cc1 (stereo not given),n,n,n,n,n,n
Cc1ccc2oc(=O)n(CCCOc3ccccc3)c2c1,n,n,n,68,n,n
Cc1cc(C2N=C(N)Nc3nc4ccccc4n32)c(C)n1-c1ccccc1Cl (stereo not given),n,n,n,n,x,n
O=C1CC(N2CCN(c3ccc(C(=O)c4ccc(F)cc4)cc3)CC2)C(=O)N1 (stereo not given),n,n,221,n,n,n
COc1cc(C(=O)OCC(=O)NCc2ccco2)cc(OC)c1OC,n,n,n,n,n,x
Cc1ccc(S(=O)(=O)N(CC(=O)NCc2ccco2)Cc2ccc(F)cc2)cc1,x,x,x,n,100,x
O=C1[C@H]2[C@@H](C(=O)N1c1cccc3ccccc13)C1(C(=O)c3ccccc3C1=O)N1CCC[C@@H]21,n,n,n,n,n,n
COC(=O)Nc1c(-c2ccccc2)nc2ccc(C)cn12,n,83,n,x,x,n
Cc1ccc(-c2nn3c(C)nnc3s2)cc1NC(=O)c1ccc(Br)o1,n,n,n,n,n,n
CCCCC1C(=O)N(c2ccccc2)N(c2ccccc2)C1=O,92,83[fluorescence artefact?],n,n,x,n
Cc1[nH]nc2c1C(c1ccccn1)N(c1ccc(Br)cc1)C2=O (stereo not given),77[fluorescence artefact?],n,n,n,n,n
CCCC(=O)NC(=S)Nc1ccc(C(C)=O)cc1,x,x,x,n,x,x
CC(C)(C)c1cc[n+](CC(=O)Nc2cc(C(F)(F)F)ccc2N2CCOCC2)cc1,x,x,x,n,x,x
CCOC(=O)C1C(=O)NC(SCC(=O)OC)=C(C#N)C1c1ccccc1OCC (stereo not given),n,n,n,n,n,n
CC(C)CN(C(=O)COC(=O)c1cc2c(s1)CCC2)C1CCS(=O)(=O)C1 (stereo not given),80,75,n,n,n,n
Cc1ccc(NC(=O)c2c3c(nc4ccccc24)CCC3)cc1S(=O)(=O)N(C)C,x,x,x,n,x,x
CCOC(=O)c1ccc(NC(=O)CSc2nnc(-c3cccs3)n2CC)cc1,n,n,384[fluorescence artefact?],n,n,n
Cc1ccc2oc(=O)c3cc(C(=O)N4CCN(c5ncccn5)CC4)sc3c2c1,74[fluorescence artefact?],n,n,x,x,n
N=c1c(-c2nc3ccccc3[nH]2)cc(C(=O)c2cccs2)nn1-c1ccccc1,91.8[fluorescence artefact?],62.5[fluorescence artefact?],n,n,n,n
SMILES,ERa SRC1 inh,ERb coact inh,ERa coact pot,E-sel TNF inh,F-actin modifier,Calb biofilm kill
Fc1ccc(-c2n[nH]c(=S)n2/N=C/c2c[nH]c3ccccc23)cc1,x,x,x,60.5,x,x
COc1ccccc1-n1cnc2cc(NCc3cccs3)ccc21,n,n,n,n,32,n
COc1cccc2cc(-c3cn4ccc(C)cc4n3)c(=O)oc12,74,53[fluorescence artefact?],n,n,n,n
Cc1cc(C)nc(NC2=NCC(=O)N2c2cc(Cl)cc(Cl)c2)n1,n,n,474[fluorescence artefact?],n,n,n
COc1ccc(C(=O)NNC(=O)c2cc3cccc(OC)c3oc2=O)cc1,x,x,x,n,x,x
CSc1ccccc1NC(=O)CN1CC(C)OC(C)C1 (stereo not given),x,x,x,n,x,x
O=C1C2CCCN2C(c2ccccc2)N1c1nccs1 (stereo not given),n,n,n,85,n,n
Cc1ccccc1NC(=O)Cn1nnc(-c2ccc(N3CCOCC3)cc2)n1,n,n,n,n,n,n
CCOc1cc(/C=C(\C#N)C(=O)Nc2ccccc2[N+](=O)[O-])ccc1OCc1cccc2ccccc12,x,x,x,n,x,x
Cc1csc(NC(=O)CSc2nnc(-c3cccs3)n2C)n1,n,n,n,n,65,n
Cc1ccc(N=c2oc3cc(O)ccc3cc2C(N)=O)cc1,n,n,n,n,n,n
COc1ccc(CC(=O)Nc2cccc(-c3nnc(-c4ccccc4)o3)c2)cc1OC,n,n,n,n,n,n
Cc1cccc(NC(=O)N2CCC(c3nc4ccccc4o3)CC2)c1,n,n,n,n,x,n
CC1=C(C(N)=O)C(c2ccncc2)n2nc(-c3ccccc3Cl)nc2N1 (stereo not given),n,n,n,x,n,21
Cc1ccc(C2CC(=O)N(c3ccc(F)cc3)C3=C2C(=O)CCC3)cc1 (stereo not given),n,n,n,100,n,n
COc1nc(-c2ccc(C)cc2)ccc1-c1noc(-c2cccnc2)n1,n,n,557[fluorescence artefact?],x,x,n
COC(=O)c1ccc(N2CCN(C)CC2)c(NC(=O)c2cc3ccccc3o2)c1,n,n,n,n,n,n
Cc1c(NC(=O)c2ccc(-c3ccc([N+](=O)[O-])cc3Cl)o2)c(=O)n(-c2ccccc2)n1C,x,x,x,n,x,x
Cc1c(Cl)cnc(NC(=O)COC(=O)c2nn(C)c(=O)c3ccccc23)c1Cl,x,x,x,64,x,x
Cc1nc2ccccc2c(=O)n1/N=C/c1ccc(N(C)C)cc1,n,n,n,n,n,n
Cn1cnnc1SCC(=O)Nc1ccc2nc(SCc3cccc4ccccc34)sc2c1,n,n,n,n,n,n
Cc1nn(S(=O)(=O)c2ccccc2)c(C)c1Sc1ccc([N+](=O)[O-])cc1,x,x,x,x,46,x
CCOC(=O)C1=C(N)n2c(s/c(=C\c3cccnc3)c2=O)=C(C#N)C1c1cccnc1 (stereo not given),52[fluorescence artefact?],n,n,x,x,n
Cc1ccc(C(=O)CSc2nnc(-c3ccccc3)o2)cc1,n,n,n,n,n,n
CCOC(=O)Cn1c2ccc(OC)cc2c2nc3ccccc3nc21,n,n,279,x,n,n
SMILES,ERa SRC1 inh,ERb coact inh,ERa coact pot,E-sel TNF inh,F-actin modifier,Calb biofilm kill
O=C(Nc1ccc2oc(-c3cccnc3)nc2c1)c1ccc([N+](=O)[O-])o1,x,x,x,97,x,x
CCOC(=O)c1noc(C)c1C(=O)Nc1nc(C)cc(C)n1,x,x,x,n,x,x
O=C(Nc1ccc(-c2nc3cccnc3s2)cc1)c1ccc(Br)o1,n,n,n,100,n,n
Cc1cccc(NC(=O)CSc2nnc(-c3ccco3)c(-c3ccco3)n2)c1C,74[fluorescence artefact?],77[fluorescence artefact?],n,n,n,n
Cc1[nH]c2ccccc2c1C(=O)C(=O)NCCOc1ccccc1,x,x,x,n,x,x
N#C/C(=N\Nc1ccccc1F)c1nc(-c2ccccc2)cs1,x,x,x,n,x,x
Cc1ccccc1Nc1nc(N)nc(CSc2nc3ccccc3c(=O)n2C)n1,78,n,n,n,n,n
O=C(Nc1ccccc1)c1nnn(Cc2ccccc2)c1NC(=O)C(F)(F)F,n,n,n,n,n,n
COc1ccc(Br)cc1C(=O)Nc1ccc(O)cc1,n,n,n,n,n,n
O=C(Nc1ccc2oc(-c3cccnc3)nc2c1)c1ccc(Br)o1,69[fluorescence artefact?],n,206[fluorescence artefact?],n,n,n
COc1nc2ccccc2cc1-c1noc(-c2cccnc2)n1,n,n,215[fluorescence artefact?],x,x,n

# Screening results (PubChem BioAssay)
